The panel holds about 83,000 compounds, 20% with a hit somewhere; the sample as a whole holds those more often.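 Activity criterion: percent growth below 10, measured after cells in 96-well plates were exposed to a single compound concentration for 48 hours.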 A number with no mark means an inactive call. Activity calls are given as the source filed them.

Assay in all cases: NCI-60 one-dose screen, 48 h (100 = growth as untreated, 0 = no growth, -100 = all killed)
The subject of test [1] is EKVX NSCLC. To be noted: 10 µM unless noted.
The subject of test [2] is SN12C renal. The settings on record: 10 µM unless noted.
Test [3] concerns UO-31 renal. The settings on record: 10 µM unless noted.
In test [4] the test system is TK-10 renal. To be noted: 10 µM unless noted.
Test [5] concerns ACHN renal. To be noted: 10 µM unless noted.
For test [6], the system named is CAKI-1 renal. To be noted: 10 µM unless noted.
Test [7] has as its system CCRF-CEM leukemia. The settings on record: 10 µM unless noted.
For test [8], the system named is MOLT-4 leukemia. The settings on record: 10 µM unless noted.
In test [9] the test system is SR leukemia. To be noted: 10 µM unless noted.
Test [10] has as its system OVCAR-8 ovarian. To be noted: 10 µM unless noted.
The subject of test [11] is OVCAR-5 ovarian. To be noted: 10 µM unless noted.
Test [12] has as its system OVCAR-4 ovarian. To be noted: 10 µM unless noted.
For test [13], the system named is SK-OV-3 ovarian. To be noted: 10 µM.
The test system of test [14] is IGROV1 ovarian. To be noted: 10 µM unless noted.
Test [15] relates to OVCAR-3 ovarian. The settings on record: 10 µM unless noted.
In test [16] the test system is HS 578T breast. To be noted: 10 µM unless noted.
For test [17], the system named is NCI/ADR-RES ovarian. The settings on record: 10 µM unless noted.
For test [18], the system named is A498 renal. The settings on record: 10 µM unless noted.
Test [19] relates to RPMI-8226 leukemia. To be noted: 10 µM.

Consider `c1ccc2c(c1)oc1cc3c(cc12)nnc1cccn13`, for which the growth is 80.9% in test [1]; 103% in test [2]; 64.9% in test [3]; 122% in [4]; 99.8% in test [5]; 91.1% in test [6]. The growth in test [7] is 109%; in test [8], 108%; in [9], 94.6%; in [10], 102%; in test [11], 116%; in test [12], 107%. Moreover, the growth in test [13] is 108%; in [14], 87.4%; in [15], 107%; in test [16] it was 108%; in [17], 111%.
Regarding `COc1ccc(/C=C(\C#N)c2cc3ccccc3n2C)cc1`, the growth in test [1] is 39.1%; in [2], 44.7%; in test [3], 48.5%; in test [5], 45.5%; in test [6] it was 33.5%; in test [18], -12.9% (active). The growth was 18.3% in test [7]; 17.4% in test [8]; 18.7% in [9]; 34.2% in test [10]; 39.7% in test [11]; 37.1% in test [12]. Moreover, the growth is 34.7% in test [14], -34.3% (active) in test [15], 2.89% (active) in test [16] and 8.82% (active) in test [17].
For the molecule `Cc1cc(=O)c2c(C)ccc(C)c2[nH]1`, the growth in test [1] is 102%; in test [2], 101%; in test [3], 86.8%; in [4] it was 108%; in [5], 102%; in [6], 108%. The growth in test [18] is 108%; in [8] it was 100%; in [9], 110%; in test [19], 105%; in test [10] it was 94.5%; in test [11], 97.3%. The growth in test [12] was 106%; in [13], 107%; in test [14], 103%; in test [15], 169%; in [16], 108%; in test [17], 100%.
With `Oc1ccccc1/C=N/Nc1nc2ccccc2s1`, the growth was 61.9% in test [1]; 48.8% in test [2]; 19.7% in [3]; 95.1% in test [4]; 43.1% in test [5]; 7.12% (active) in test [6]. In addition, the growth in test [8] was 41.2%; in test [9], 43.7%; in test [19] it was 35.8%; in [10] it was 57.3%; in test [11], 91.8%; in test [12] it was 19.9%. The growth is 57.5% in [13], 13.8% in test [15], 65.2% in test [16] and 51.6% in [17].
For `O=C1/C(=C/c2ccccc2F)CNC/C1=C\c1ccccc1F`, the growth is 22.4% in [1]; -51.1% (active) in test [2]; -89.6% (active) in test [3]; -4.87% (active) in test [4]; -52.5% (active) in test [6]; -36.3% (active) in test [7]. Further, the growth in test [8] was -32.5% (active); in test [9], -2.72% (active); in [19] it was -27.8% (active); in [10], 2.92% (active); in test [11], -41.3% (active); in [12] it was 6.6% (active). In addition, the growth in test [13] was -45.1% (active); in test [14] it was -6.61% (active); in test [15], -68.6% (active); in test [16], 24.5%; in test [17] it was 10.9%.
For `CCN1CCN(C(=S)SCC(=O)Nc2nc3ccc(OC)cc3s2)CC1`, the growth is 101% in test [1]; 97.6% in test [2]; 79% in [3]; 111% in test [4]; 110% in [5]; 81.8% in [6]. In addition, the growth is 105% in [18]; 97.2% in test [8]; 88.3% in test [9]; 98% in [19]; 103% in test [10]; 98.8% in [11]. The growth in [12] is 93.3%; in test [13], 112%; in test [15], 101%; in [16] it was 106%; in test [17] it was 99.6%.
With `COc1ccc(/C=C(\C#N)c2ccc(OC)cc2)cc1`, the growth was 92.2% in test [1]; 67.5% in test [2]; 76.7% in test [4]; 88.3% in test [5]; 64.7% in [6]; 46.6% in test [18]. Moreover, the growth in [7] was 55.6%; in test [8], 56.9%; in [19] it was 55.8%; in test [10], 81.9%; in [11], 85.1%; in [12] it was 81.8%. In addition, the growth in [13] was 74.9%; in [15] it was 62.6%; in test [16], 86.3%; in test [17], 4% (active).
With `O=C(O)C[C@H](O)C[C@H](O)/C=C/c1c(C2CC2)nc2ccccc2c1-c1ccc(F)cc1`, the growth was 93.6% in [1]; 30.3% in test [2]; 73.3% in test [3]; 111% in test [4]; 39.7% in [5]; 26.1% in [6]. The growth is -28.9% (active) in [18]; 110% in [8]; 12.1% in test [9]; 61.5% in test [10]; 79% in test [11]; 111% in [12]. Besides, the growth in [13] is 93.7%; in [14], 53.4%; in test [15], 103%; in test [16], 70.1%; in test [17] it was 37.2%.
For the molecule `Cc1ccc(S(=O)(=O)N2CCc3ccc(O)c4c3C2CCc2ccccc2-4)cc1` (stereo not drawn), the growth in test [1] is 104%; in [2], 100%; in test [3], 67.6%; in test [4], 111%; in test [5], 93.4%; in test [6] it was 88.3%. Besides, the growth was 83% in [7]; 77.5% in test [8]; 76.5% in test [9]; 95.8% in test [19]; 98.8% in test [10]; 110% in test [11]. Besides, the growth in test [12] is 106%; in test [13] it was 101%; in [14], 113%; in test [15] it was 99.1%; in test [16] it was 106%; in [17], 104%.
With `COC(=O)/C=C1/CCC2C3CCC4=CC(=O)C(Br)CC4(C)C3C(=O)CC12C` (stereo not drawn), the growth in test [1] is 98%; in [2] it was 82.9%; in test [3], 81.1%; in [6] it was 73.9%; in test [18], 117%; in test [7], 5.9% (active). The growth is 52.3% in test [8]; 33% in test [9]; 61.1% in test [19]; 63.1% in test [10]; 112% in test [11]; 67.8% in [12]. Further, the growth in test [13] was 103%; in test [14], 25.1%; in test [15] it was 89.5%; in test [16], 86.7%; in test [17], 81.7%.
For the molecule `O=c1c2c(=NCCN3CCCC3)cc3c(=O)n(CCCN4CCOCC4)c(=O)c4c(-c5ccc(CN6CCCC6)cc5)cc(c(O)n1CCCN1CCOCC1)c2c4-3`, the growth in test [1] is -37% (active); in test [2], -25.5% (active); in test [3], -6.74% (active); in [6], 0.0079% (active); in [18], -85% (active); in test [7], -4.42% (active). In addition, the growth in [8] is 0.115% (active); in [9], 3.49% (active); in test [10], -10.7% (active); in [11] it was -34.6% (active); in test [12], -50.7% (active); in test [14], -25.4% (active). Besides, the growth was -22.5% (active) in [15], -26.3% (active) in [16] and -0.981% (active) in [17].
`O=C1c2ccccc2-c2nnc(-c3ccc(Br)cc3)cc21`: the growth in test [2] was 27.9%; in test [3], 46.9%; in [4] it was 119%; in test [5] it was 34.8%; in [6], 60.3%; in test [18] it was 97%. Moreover, the growth in test [7] was 20.7%; in test [8], 4.61% (active); in [9] it was 11.6%; in test [19], 27.4%; in test [10] it was 77.7%; in [11], 110%. Moreover, the growth was 10.1% in test [12]; 91.6% in [13]; 40.4% in [14]; -23% (active) in test [15]; 48.2% in test [16]; 9.3% (active) in [17].
As for `O=C(NC1CC1)c1cc2n(n1)CC(c1ccccc1)N2` (stereo not drawn), the growth in test [1] is 83.7%; in test [2], 102%; in test [3] it was 95.8%; in test [4] it was 102%; in [5], 106%; in test [6], 91.4%. For the same molecule, the growth in test [7] is 108%; in test [8], 109%; in [9] it was 104%; in test [19], 112%; in [10], 105%; in [12], 104%. In addition, the growth in test [14] was 100%; in test [15], 112%; in test [16] it was 83.8%; in test [17], 104%.
On to `Cc1c(C(=O)Nc2nc(-c3ccccc3)cs2)nnn1-c1ccccc1Br`, for which the growth in test [1] was 30.7% [50 µM]; in [2], 50.9% [50 µM]; in test [3] it was 41.7% [50 µM]; in test [5], 41.9% [50 µM]; in test [6] it was 33.7% [50 µM]; in test [18], 50.5% [50 µM]. Further, the growth in test [7] was 41.1% [50 µM]; in test [8] it was 17% [50 µM]; in test [9], 17% [50 µM]; in test [10] it was 40.1% [50 µM]; in test [11], 77.4% [50 µM]; in [12], 19.6% [50 µM]. Moreover, the growth in test [14] was 68.3% [50 µM]; in test [15] it was 57.3% [50 µM]; in [16], 65.3% [50 µM]; in test [17], 38.1% [50 µM].
Turning to `COC(=O)[C@@]12CC[C@@H](C)[C@]3(C[C@@H](c4ccoc4)OC3=O)[C@H]1CC[C@@H]1O[C@@]12C`, the growth in test [1] is 94.8%; in [2], 98.8%; in test [3], 78.9%; in test [4], 103%; in test [5], 105%; in test [6], 94.4%. Further, the growth in test [7] was 107%; in test [8], 110%; in [9] it was 110%; in test [19], 110%; in [10], 102%; in test [11] it was 91.4%. Moreover, the growth in [12] was 104%; in test [14] it was 103%; in test [15] it was 110%; in test [16], 98.7%; in [17], 102%.
For the molecule `O=C(CC(O)c1ccccc1)Nc1ccccn1` (stereo not drawn), the growth in [1] is 97%; in test [2], 93.1%; in [3], 77.1%; in test [4], 97.9%; in test [5], 111%; in test [6], 87.8%. Besides, the growth is 102% in test [18]; 86.9% in test [9]; 93.8% in [19]; 100% in [10]; 104% in test [11]; 97.1% in [12]. In addition, the growth in [13] was 94%; in test [14] it was 108%; in [15], 108%; in test [16], 106%; in test [17], 106%.

(Values after PubChem BioAssay (NCI).)
